The values below come from PubChem BioAssay (EPA / NIEHS).

Results filed as inconclusive are left out. The source made the active and inactive calls. How the source made its calls, unless noted: active means hit-call score of the fitted dose curve at least 0.9, where 1 is the maximum; inconclusive means response in the unintended direction; inactive means score below 0.9.

The nature of test [1]: ATG_M_61_CIS: Attagene CIS-FACTORIAL HepG2 Assay for M61 Transcription Factor (Internal Marker) (AID 2282937; active means hit-call score of the fitted dose curve at least 0.9, where 1 is the maximum; inactive means score below 0.9). The settings on record: HepG2 Attagene CIS-FACTORIAL M61 internal marker reporter; actives raise or lower the signal. The method in brief: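 Fluorescence from labelled cDNA fragments, separated by capillary electrophoresis, quantifies reporter induction. HepG2 cells bearing transiently transfected cis-promoter MRTUs were incubated with test chemical for 24 h; DMSO defined baseline for gain/loss fitting.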

A short description of test [2]: ATG_EGR_CIS: Attagene CIS-FACTORIAL HepG2 Assay for human Early Growth Response 1 (EGR1) (AID 2282938; active means hit-call score of the fitted dose curve at least 0.9, where 1 is the maximum; inactive means score below 0.9). The settings on record: HepG2 Attagene CIS-FACTORIAL EGR reporter mRNA; actives raise or lower the signal. In a few lines: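 Cell-based multiplex transcription assay: HepG2 carrying transfected cis-element reporter units, 24 h chemical treatment. Fluorescence from capillary electrophoresis of RT-PCR products gives mRNA levels; fitting is bidirectional relative to DMSO.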

Test [3] can be described thus: ATG_GRE_CIS: Attagene CIS-FACTORIAL HepG2 Assay for human Glucocorticoid Response Elements (GRE) (AID 2282947; active means hit-call score of the fitted dose curve at least 0.9, where 1 is the maximum; inactive means score below 0.9). The conditions noted are these: HepG2 GRE cis-reporter, Attagene multiplex mRNA; actives raise or lower the signal. In a few lines:
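Assay uses human hepatoma HepG2 cells transfected with cis-promoter reporter units, exposed 24 h. mRNA from reporters detected by RT-PCR plus capillary electrophoresis; DMSO serves as negative control and baseline.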

Test [4] in a line: ATG_PPRE_CIS: Attagene CIS-FACTORIAL HepG2 Assay for human Peroxisome Proliferator-activated Response Element (PPRE) (AID 2282958; active means hit-call score of the fitted dose curve at least 0.9, where 1 is the maximum; inactive means score below 0.9). The conditions noted are these: HepG2 PPRE cis-element reporter, Attagene transcription factor profiling; actives raise or lower the signal. In a few lines: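 Multiplexed reporter transcription units under cis-regulatory promoters were transfected into HepG2 cells to capture endogenous factor activity. A 24 h incubation preceded RNA isolation and fluorescent RT-PCR fragment analysis.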

Test [5] is described as follows: ATG_RORE_CIS: Attagene CIS-FACTORIAL HepG2 Assay for human RAR-related Orphan Receptor Element (RORE) (AID 2282959; active means hit-call score of the fitted dose curve at least 0.9, where 1 is the maximum; inactive means score below 0.9). The conditions noted are these: HepG2 Attagene cis-factorial RORE reporter, mRNA; actives raise or lower the signal. In a few lines:
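Fluorescence intensity of reporter-specific cDNA fragments, separated by capillary electrophoresis, gives the signal. Source: HepG2 liver cells transiently transfected with cis-element reporters and exposed 24 h; DMSO-normalized bidirectional fit.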

Test [6] in a line: ATG_TGFb_CIS: Attagene CIS-FACTORIAL HepG2 Assay for human Transforming Growth Factor (TGF) (AID 2282967; active means hit-call score of the fitted dose curve at least 0.9, where 1 is the maximum; inactive means score below 0.9). The conditions noted are these: HepG2 Attagene CIS TGFb reporter, mRNA transcription; actives raise or lower the signal. In a few lines:
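After a 24-hour incubation with compound, transfected HepG2 cells were lysed for RNA; reporter cDNA was amplified, fluorescently end-labeled and separated by CE. DMSO served as baseline for bidirectional fits.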

A short description of test [7]: ATG_M_19_TRANS: Attagene TRANS-FACTORIAL HepG2 Assay for M19 Transcription Factor (Internal Marker) (AID 2282974). The conditions noted are these: HepG2 Attagene TRANS-FACTORIAL M19 internal marker reporter. The method in brief:
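Measured here: internal-marker reporter transcript from HepG2 cells transfected with MRTUs, harvested at 24 h. cDNA PCR products were 6-FAM labelled by primer extension, cut with HpaI for 2 h at 37 C, and resolved by CE.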

Test [8] addresses Hepatocyte nuclear factor 4-alpha (Homo sapiens) (UniProt P41235). In words: ATG_HNF4a_TRANS: Attagene TRANS-FACTORIAL HepG2 Assay for human Hepatocyte Nuclear Factor 4 alpha (HNF4a) (AID 2282982). The settings on record: HepG2 HNF4a transactivation reporter, mRNA readout. The method in brief: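 Transfected HepG2 reporter cells are dosed for 24 h; reporter RNA is reverse-transcribed, amplified, fluorescently labelled and HpaI-digested before CE sizing. Positive-direction fit against DMSO.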

Test [9] in a line: ATG_M_06_TRANS: Attagene TRANS-FACTORIAL HepG2 Assay for M06 Transcription Factor (Internal Marker) (AID 2282983). The conditions noted are these: HepG2 Attagene TRANS M06 internal marker reporter. The method in brief:
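HepG2 cells transiently transfected with multiplexed GAL4-UAS reporter transcription units; after 24 h compound exposure, reporter mRNA measured by RT-PCR, FAM-labelled primer extension, HpaI digestion and capillary electrophoresis. Gain-of-signal fitted versus DMSO baseline; background control readout.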

Test [10] addresses Nuclear respiratory factor 1 (Homo sapiens) (UniProt Q16656). In words: ATG_NRF1_CIS: Attagene CIS-FACTORIAL HepG2 Assay for human Nuclear Respiratory Factor 1 (NRF1) Orphan Gene (AID 2282987; active means hit-call score of the fitted dose curve at least 0.9, where 1 is the maximum; inactive means score below 0.9). The settings on record: HepG2 NRF1 cis-element reporter, Attagene multiplex; actives raise or lower the signal. In a few lines: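 Transcriptional reporter readout, one component of a 52-endpoint multiplexed HepG2 panel. Exposure 24 h; mRNA detected via RT-PCR and fluorescent capillary electrophoresis; fitting in both directions against DMSO.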

The nature of test [11]: ATG_NFI_CIS: Attagene CIS-FACTORIAL HepG2 Assay for human Nuclear Factor I (NFI) (AID 2282989; active means hit-call score of the fitted dose curve at least 0.9, where 1 is the maximum; inactive means score below 0.9). The conditions noted are these: HepG2 cis-regulatory reporter, NFI response element transcription; actives raise or lower the signal. The method in brief: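 Reporter transcription driven by endogenous transcription factors in HepG2 cells; 24 h treatment. Quantitation by labelled RT-PCR fragments on capillary electrophoresis, gain- or loss-of-signal relative to DMSO.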

Test [12] concerns the target Nuclear receptor subfamily 1 group I member 2 (Homo sapiens) (UniProt O75469). Briefly: ATG_PXR_TRANS: Attagene TRANS-FACTORIAL HepG2 Assay for human Pregnane X Receptor (PXR) (AID 2283008). The method in brief:
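Measures mRNA induction of a GAL4-UAS-driven reporter in human HepG2 cells transiently expressing PXR fused to Gal4, following 24 h treatment. DMSO served as negative control and baseline.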

Test [13] concerns the target Retinoic acid receptor RXR-alpha (Homo sapiens) (UniProt P19793). Briefly: ATG_RXRa_TRANS: Attagene TRANS-FACTORIAL HepG2 Assay for human Retinoid X Receptor alpha (RXRa) (AID 2283012). The method in brief:
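HepG2 cells transiently transfected with multiplexed GAL4-UAS reporter units and chimeric NR-GAL4 fusions, dosed 24 h. Reporter mRNA measured by RT-PCR, FAM labelling, HpaI digestion and capillary electrophoresis; gain-of-signal fitted relative to DMSO baseline.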

Test [14] addresses human Retinoid X Receptor beta (RXRb), RXRB (gene 6257) (UniProt P28702). In words: ATG_RXRb_TRANS: Attagene TRANS-FACTORIAL HepG2 Assay for human Retinoid X Receptor beta (RXRb) (AID 2283013). In a few lines:
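HepG2 cells transiently transfected with multiplexed reporter units driven by GAL4-UAS and exogenous chimeric NR-Gal4 proteins; treated 24 h. Reporter mRNA measured by RT-PCR, 6-FAM labelling and capillary electrophoresis; gain-of-signal fitted versus DMSO baseline.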

Test [15] concerns the target Cellular tumor antigen p53 (Homo sapiens) (UniProt P04637). Briefly: TOX21_p53_BLA_p2_ratio: Tox21 HCT-116 p53 Agonism Beta-lactamase Assay, Ratio, Phase 2 (AID 2283592). In a few lines:
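HCT116 cells carrying a p53-responsive beta-lactamase reporter were plated, incubated 5 h at 37C, then dosed with compounds in DMSO (217-fold dilution) for 16 h. CCF4-AM substrate was added for 2 h at room temperature; the 460/530 nm emission ratio gave gain-of-signal activity relative to DMSO.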

For test [16] the target is unchanged. In words: TOX21_p53_BLA_p5_ratio: Tox21 HCT-116 p53 Agonism Beta-lactamase Assay, Ratio, Phase 5 (AID 2283599). In a few lines: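 Beta-lactamase reporter ratio (blue 460 nm over green 530 nm, 405 nm excitation) after 2 h CCF4-AM loading, in HCT-116 cells exposed 16 h at 37 C to compounds pinned at 217-fold dilution. Increases relative to DMSO baseline scored.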

Test [17] can be described thus: TOX21_p53_BLA_p5_viability: Viability Assessment in the Tox21 HCT-116 p53 Agonism Beta-lactamase Assay, Phase 5 (AID 2283600). In a few lines: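 Cells were plated at 4000/well, rested 5 h at 37C, then given compounds in DMSO (217-fold dilution) for 16 h at 37C, 5% CO2. Following the CCF4-AM beta-lactamase read, CellTiter-Glo was added and luminescence was read after 30 min at room temperature.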

Test [18] can be described thus: ATG_M_06_CIS: Attagene CIS-FACTORIAL HepG2 Assay for M06 Transcription Factor (Internal Marker) (AID 2282950; active means hit-call score of the fitted dose curve at least 0.9, where 1 is the maximum; inactive means score below 0.9). The conditions noted are these: HepG2 Attagene CIS-FACTORIAL M06 internal marker reporter; actives raise or lower the signal. The method in brief:
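One of many multiplexed endpoints: HepG2 reporter mRNA after 24 h dosing, detected by RT-PCR and capillary electrophoresis fluorescence; gain or loss of signal analysed against DMSO.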

Test [19] addresses Cellular tumor antigen p53 (Homo sapiens) (UniProt P04637). In words: TOX21_p53_BLA_p3_ratio: Tox21 HCT-116 p53 Agonism Beta-lactamase Assay, Ratio, Phase 3 (AID 2283596). In a few lines: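 HCT116 p53-bla cells (4000/well) given compound in DMSO (217-fold dilution) after 5 h, incubated 16 h at 37C. CCF4-AM substrate 2 h at room temperature; 460/530 nm emission ratio, gain fitted against DMSO.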

Test [20] shares this target. Briefly: TOX21_p53_BLA_p4_ratio: Tox21 HCT-116 p53 Agonism Beta-lactamase Assay, Ratio, Phase 4 (AID 2283601). The method in brief: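 Signal is the blue/green (460nm/530nm) ratio of cleaved versus uncleaved CCF4-AM substrate, read after 2 h substrate loading. Cells were HCT116 carrying the p53-responsive beta-lactamase reporter, dosed 16 h at 37C, 5% CO2; CellTiter-Glo measured in parallel.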

Sequence of Hepatocyte nuclear factor 4-alpha (Homo sapiens) (P41235 whole entry, looked up): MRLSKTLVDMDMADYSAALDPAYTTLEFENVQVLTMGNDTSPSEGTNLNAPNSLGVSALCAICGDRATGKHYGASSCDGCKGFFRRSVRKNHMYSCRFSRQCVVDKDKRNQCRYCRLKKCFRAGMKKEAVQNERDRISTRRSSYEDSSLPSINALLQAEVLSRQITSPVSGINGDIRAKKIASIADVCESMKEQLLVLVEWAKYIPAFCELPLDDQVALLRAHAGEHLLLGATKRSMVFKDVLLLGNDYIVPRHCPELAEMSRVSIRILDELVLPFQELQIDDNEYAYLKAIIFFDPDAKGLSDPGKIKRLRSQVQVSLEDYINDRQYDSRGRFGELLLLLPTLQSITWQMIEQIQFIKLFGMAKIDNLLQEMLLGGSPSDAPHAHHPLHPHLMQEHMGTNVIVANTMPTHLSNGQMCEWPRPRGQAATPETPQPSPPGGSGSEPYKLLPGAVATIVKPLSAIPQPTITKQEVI
Sequence of Cellular tumor antigen p53 (Homo sapiens) (P04637 whole entry, looked up): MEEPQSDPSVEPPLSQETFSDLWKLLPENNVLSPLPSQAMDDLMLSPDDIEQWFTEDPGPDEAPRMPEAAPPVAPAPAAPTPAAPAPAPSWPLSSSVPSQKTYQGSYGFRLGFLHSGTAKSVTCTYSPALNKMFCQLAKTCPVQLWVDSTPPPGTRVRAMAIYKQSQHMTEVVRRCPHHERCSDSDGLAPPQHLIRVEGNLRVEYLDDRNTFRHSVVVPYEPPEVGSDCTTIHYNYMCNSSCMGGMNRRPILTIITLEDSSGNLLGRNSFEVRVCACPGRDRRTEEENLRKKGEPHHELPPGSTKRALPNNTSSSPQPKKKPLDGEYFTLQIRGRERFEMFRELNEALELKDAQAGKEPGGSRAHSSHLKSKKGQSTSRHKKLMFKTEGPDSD
Sequence of Nuclear respiratory factor 1 (Homo sapiens) (Q16656 whole entry, looked up): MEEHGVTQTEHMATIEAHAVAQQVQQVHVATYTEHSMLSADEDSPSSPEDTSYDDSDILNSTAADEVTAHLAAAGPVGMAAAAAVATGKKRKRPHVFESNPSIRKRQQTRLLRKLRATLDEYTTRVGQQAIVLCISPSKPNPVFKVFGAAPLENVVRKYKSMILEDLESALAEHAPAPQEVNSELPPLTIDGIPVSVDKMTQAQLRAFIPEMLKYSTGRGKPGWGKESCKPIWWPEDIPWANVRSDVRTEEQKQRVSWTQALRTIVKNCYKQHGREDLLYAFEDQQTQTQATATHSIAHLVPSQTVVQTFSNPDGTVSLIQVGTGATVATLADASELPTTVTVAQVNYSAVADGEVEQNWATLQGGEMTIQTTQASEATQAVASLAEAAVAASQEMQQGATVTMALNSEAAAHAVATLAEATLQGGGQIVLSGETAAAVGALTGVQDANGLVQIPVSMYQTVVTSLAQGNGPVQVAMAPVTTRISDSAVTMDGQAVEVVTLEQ
Sequence of human Retinoid X Receptor beta (RXRb), RXRB (gene 6257) (P28702 whole entry, looked up, the tested form may be a part): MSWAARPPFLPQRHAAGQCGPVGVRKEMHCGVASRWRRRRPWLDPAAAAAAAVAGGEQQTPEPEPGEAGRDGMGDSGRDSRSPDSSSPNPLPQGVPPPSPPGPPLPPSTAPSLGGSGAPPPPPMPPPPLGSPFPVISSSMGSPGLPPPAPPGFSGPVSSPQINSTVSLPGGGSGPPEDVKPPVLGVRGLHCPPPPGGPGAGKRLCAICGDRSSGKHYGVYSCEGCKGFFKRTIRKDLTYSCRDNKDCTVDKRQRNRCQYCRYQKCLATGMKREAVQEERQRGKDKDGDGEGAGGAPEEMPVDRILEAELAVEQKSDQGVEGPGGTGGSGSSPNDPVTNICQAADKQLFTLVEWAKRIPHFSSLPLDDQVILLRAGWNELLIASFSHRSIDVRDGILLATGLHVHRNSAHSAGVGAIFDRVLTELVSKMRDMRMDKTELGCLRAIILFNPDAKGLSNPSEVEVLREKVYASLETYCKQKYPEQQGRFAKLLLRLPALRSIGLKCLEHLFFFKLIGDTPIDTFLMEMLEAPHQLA
Sequence of Retinoic acid receptor RXR-alpha (Homo sapiens) (P19793 whole entry, looked up, the tested form may be a part): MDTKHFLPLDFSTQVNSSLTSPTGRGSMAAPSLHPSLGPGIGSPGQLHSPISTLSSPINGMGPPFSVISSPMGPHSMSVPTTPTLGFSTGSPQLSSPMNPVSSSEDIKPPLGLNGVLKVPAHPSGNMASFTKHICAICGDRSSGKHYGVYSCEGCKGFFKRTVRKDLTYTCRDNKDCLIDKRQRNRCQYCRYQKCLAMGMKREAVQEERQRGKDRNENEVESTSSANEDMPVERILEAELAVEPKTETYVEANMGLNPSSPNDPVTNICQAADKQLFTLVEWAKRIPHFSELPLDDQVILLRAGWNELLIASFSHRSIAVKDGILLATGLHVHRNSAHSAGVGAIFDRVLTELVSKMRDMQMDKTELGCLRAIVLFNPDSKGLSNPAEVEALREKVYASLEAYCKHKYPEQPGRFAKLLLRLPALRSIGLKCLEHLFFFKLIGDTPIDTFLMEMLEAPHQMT
Sequence of Nuclear receptor subfamily 1 group I member 2 (Homo sapiens) (O75469 whole entry, looked up, the tested form may be a part): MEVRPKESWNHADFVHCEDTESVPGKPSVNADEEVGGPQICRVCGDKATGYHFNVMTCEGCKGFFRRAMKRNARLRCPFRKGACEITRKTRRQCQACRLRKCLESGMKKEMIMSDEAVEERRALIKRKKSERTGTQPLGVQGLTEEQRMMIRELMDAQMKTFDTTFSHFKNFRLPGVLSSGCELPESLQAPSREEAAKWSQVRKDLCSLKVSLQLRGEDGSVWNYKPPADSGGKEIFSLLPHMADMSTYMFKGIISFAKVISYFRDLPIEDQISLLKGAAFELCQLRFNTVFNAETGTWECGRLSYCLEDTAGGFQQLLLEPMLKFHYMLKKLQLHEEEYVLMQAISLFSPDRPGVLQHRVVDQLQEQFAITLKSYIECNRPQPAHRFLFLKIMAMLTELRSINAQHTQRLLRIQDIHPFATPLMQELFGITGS

Turning to `CN(C)CCC#N`, the call in [1], in [2], in test [3], in test [4], in [5] and in test [6] was inactive. Further, the call in test [7], in test [8], in test [9], in test [10], in test [11] and in test [12] was inactive. The result in test [13], in [14], in test [15], in test [16] and in test [17] was inactive.

As to `ClCCCCCCCl`, the molecule was called inactive in test [3], in test [18], in test [9], in test [10] and in test [14].

With `[N-]=[N+]=CC(=O)OC[C@H](N)C(=O)O`, the outcome in test [1], in test [2], in [18], in test [9], in test [10] and in test [11] was inactive. For the same molecule, the outcome in [15], in [19], in test [16], in [17] and in test [20] was inactive.

Broadly, the AC50 is the midpoint of the concentration-response curve, whichever way the signal moves. For the molecule `Nc1ccccc1C(=O)OCCc1ccccc1`, the result in [1], in [2], in [3], in [18], in test [6] and in [8] was inactive. The molecule was called inactive in test [9], in test [10], in test [13], in [15], in test [19] and in test [16]. The call in test [17] and in test [20] was inactive. The AC50 in [12] is 19.2 µM (active); in [14], 33.4 µM (active).

As to `CCOC(=O)C1OC1(C)c1ccccc1` (configuration not stated), the call in test [1], in test [2], in [3], in [5], in [6] and in [7] was inactive. For the same molecule, the call in test [10], in test [11], in test [12], in test [13], in test [15] and in test [19] was inactive. Besides, the result in [16], in test [17] and in [20] was inactive.

Regarding `[CH3][Sn]([CH3])([Cl])[Cl]`, the outcome in [1], in test [18], in test [4], in test [5], in test [7] and in [8] was inactive. Further, the result in test [10], in [11], in [12] and in test [14] was inactive.

On to `[CH3][Sn]([Cl])([Cl])[Cl]`, for which the call in test [1], in [3], in test [4], in test [5], in test [6] and in test [8] was inactive. Moreover, the molecule was called inactive in [9], in test [10], in test [11], in [12], in test [19] and in test [16]. In addition, the result in test [20] was inactive.

On to `CCCOC(=O)c1ccccc1C(=O)OCCC`, for which the result in [1], in test [2], in test [18], in [4], in test [5] and in test [6] was inactive. Also, the molecule was classed as inactive in test [7], in [8], in [10], in [11], in test [15] and in test [19]. Also, the result in test [16] and in test [20] was inactive. The AC50 in test [12] was 70.3 µM (active); in [14] it was 76.1 µM (active).

Consider `N#Cc1cccc(C#N)c1`, for which the outcome in [1], in [3], in [18], in test [4], in test [5] and in test [7] was inactive. Besides, the result in test [8], in test [9], in [10], in test [11], in test [12] and in [13] was inactive. Further, the result in [15], in test [19], in test [16], in test [17] and in [20] was inactive.

Consider `C=C(Cl)Cl`, for which the molecule was classed as inactive in test [1], in test [3], in test [18], in test [4], in [5] and in test [8]. Further, the outcome in test [9], in test [10], in test [11], in [12], in [17] and in [20] was inactive.
